Usually cell viability stands for a read-out of living cells in per cent, often relative to untreated cells.

Where a name gives a salt, the structure may show the parent alone. ± gives the uncertainty stated by the source.

The experiment concerns NCC-PMP1-C1. As to the kind of experiment: cell viability relative to DMSO control; higher = less growth inhibition. The note with it: 10 µM; 72 h. The method, then: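 NCC-PMP1-C1 pseudomyxoma peritonei cells were seeded in 384-well plates coated with Matrigel and MEF (1e4 cells). Viability was read after 72 h by CCK-8 and expressed as % of the DMSO control, mean ± SD of duplicates.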
Consider `C[C@]12CC[C@@H]3c4ccc(O)cc4C[C@@H](CCCCCCCCC[S+]([O-])CCCC(F)(F)C(F)(F)F)[C@H]3[C@@H]1CC[C@@H]2O` (stereo not given in full) [Fulvestrant], for which the cell viability was -7.846 ± 0.067%. As for `CCN(CC)CCOc1ccc(C(=C(Cl)c2ccccc2)c2ccccc2)cc1` [Clomifene citrate], the cell viability is -6.65 ± 0.33%. In the case of `Nc1cc(C(Cl)=C(Cl)Cl)c(S(N)(=O)=O)cc1S(N)(=O)=O` [Clorsulon] it was 117 ± 9.7%. Consider `C=CC(=O)N1CCC[C@@H](n2nc(-c3ccc(Oc4ccccc4)cc3)c3c(N)ncnc32)C1`, for which the cell viability came out at 59 ± 5.5%. On to `COc1cc2nccc(Oc3ccc(NC(=O)C4(C(=O)Nc5ccc(F)cc5)CC4)cc3)c2cc1OC`, for which the cell viability was found to be 48.9 ± 2.8%. In the case of `CN(C)c1nc(N(C)C)nc(N(C)C)n1` [Altretamine] it was 113 ± 7.4%; in that of `COc1cc([C@@H]2c3cc4c(cc3[C@@H](O[C@@H]3O[C@@H]5CO[C@@H](c6cccs6)O[C@H]5[C@H](O)[C@H]3O)[C@H]3COC(=O)[C@H]23)OCO4)cc(OC)c1O` [Teniposide], 13.5 ± 1.5%; in that of `O=C(c1cc(Cc2n[nH]c(=O)c3ccccc23)ccc1F)N1CCN(C(=O)C2CC2)CC1`, 92.3 ± 8.4%. In the case of `CC/C(=C(/CC)c1ccc(O)cc1)c1ccc(O)cc1` [Diethylstilbestrol] it was 121.2 ± 0.53%; in that of `COc1ccc(/C=C/C(=O)Nc2ccccc2C(=O)O)cc1OC` [Tranilast], 111 ± 20%.

As for `NCC(=O)CCC(=O)O` [5-Aminolevulinic acid HCl], the cell viability was found to be 102.7 ± 0.67%. The value for `Cc1c2oc3c(C)ccc(C(=O)N[C@@H]4C(=O)N[C@H](C(C)C)C(=O)N5CCC[C@H]5C(=O)N(C)CC(=O)N(C)[C@@H](C(C)C)C(=O)O[C@@H]4C)c3nc-2c(C(=O)N[C@@H]2C(=O)N[C@H](C(C)C)C(=O)N3CCC[C@H]3C(=O)N(C)CC(=O)N(C)[C@@H](C(C)C)C(=O)O[C@@H]2C)c(N)c1=O` [Actinomycin D] was 8.77 ± 0.95%; that for `CO[C@H]1O[C@@H]2O[C@@]3(C)CC[C@H]4[C@H](C)CC[C@@H]([C@H]1C)[C@@]24OO3` [Artemether] was 105 ± 6.2%; that for `CCN1CCN(Cc2ccc(Nc3ncc(F)c(-c4cc(F)c5nc(C)n(C(C)C)c5c4)n3)nc2)CC1` [Abemaciclib mesylate] was 77.7 ± 1.2%. In the case of `COc1c2ccoc2cc2oc(=O)ccc12` [Bergapten] it was 87.3 ± 5%; in that of `C#CCC(Cc1cnc2nc(N)nc(N)c2n1)c1ccc(C(=O)N[C@@H](CCC(=O)O)C(=O)O)cc1` (stereo not given in full) [Pralatrexate], 104 ± 9.8%; in that of `COc1cc2nccc(Oc3ccc(NC(=O)C4(C(=O)Nc5ccc(F)cc5)CC4)cc3)c2cc1OC` [Cabozantinib malate (XL184)], 52.5 ± 6.2%. The value for `CNC(=O)c1ccccc1Sc1ccc2c(/C=C/c3ccccn3)n[nH]c2c1` [Axitinib] was 61.27 ± 0.13%; that for `CN(C)/N=N/c1[nH]cnc1C(N)=O` [Dacarbazine] was 111.7 ± 1.1%; that for `CC(=O)Oc1ccccc1C(=O)O` [Aspirin] was 110 ± 4.8%. Regarding `FC(F)(F)c1ccc(/C=C/c2nc(COc3ccc(CCCCn4ccnn4)cc3)co2)cc1` [Mubritinib (TAK 165)], the cell viability was found to be 171 ± 3.5%.

In the case of `Cc1ccc(-n2[nH]c(C)c(N=Nc3cccc(-c4cccc(C(=O)O)c4)c3O)c2=O)cc1C` [Eltrombopag Olamine], the cell viability was found to be 113 ± 3.3%. The value for `O=NN(CCCl)C(=O)NC1CCCCC1` [Lomustine] was 105 ± 11%; that for `O=c1[nH]c(=O)n([C@H]2C[C@H](O)[C@@H](CO)O2)cc1F` [Floxuridine] was 108 ± 12%. Regarding `CN(N=O)C(=O)NC1C(O)OC(CO)C(O)C1O` (stereo not given) [Streptozotocin (STZ)], the cell viability came to 111 ± 3.5%.

Consider `CC[C@]1(O)C[C@@H]2CN(CCc3c([nH]c4ccccc34)[C@@](C(=O)OC)(c3cc4c(cc3OC)N(C)[C@H]3[C@@](O)(C(=O)OC)[C@H](OC(C)=O)[C@]5(CC)C=CCN6CC[C@]43[C@@H]65)C2)C1` [Vinblastine sulfate], for which the cell viability was 43.6 ± 2.9%. The value for `CC[C@@]1(O)C(=O)OCc2c1cc1n(c2=O)Cc2cc3c(CN(C)C)c(O)ccc3nc2-1` [Topotecan HCl] was 55.8 ± 2.9%. For the molecule `Nc1ncn([C@H]2C[C@H](O)[C@@H](CO)O2)c(=O)n1` [Decitabine], the cell viability was 95.2 ± 0.53%.

For `CN1CCN(CCOc2cc(OC3CCOCC3)c3c(Nc4c(Cl)ccc5c4OCO5)ncnc3c2)CC1` [Saracatinib (AZD0530)], the cell viability amounted to 49.7 ± 2%.

With `O=c1[nH]cc(F)c(=O)[nH]1` [Fluorouracil (5-Fluoracil, 5-FU)], the cell viability is 86.7 ± 7.5%. In the case of `N#CC1(c2ccc(NC(=O)c3cccnc3NCc3ccncc3)cc2)CCCC1` [Apatinib] it was 77.6 ± 9.1%. In the case of `Cc1nc(Nc2ncc(C(=O)Nc3c(C)cccc3Cl)s2)cc(N2CCN(CCO)CC2)n1` [Dasatinib Monohydrate] it was 41.1 ± 8.4%; in that of `CO[C@H]1C[C@@H]2CC[C@@H](C)[C@@](O)(O2)C(=O)C(=O)N2CCCC[C@H]2C(=O)O[C@H]([C@H](C)C[C@@H]2CC[C@@H](OCCO)[C@H](OC)C2)CC(=O)[C@H](C)/C=C(\C)[C@@H](O)[C@@H](OC)C(=O)[C@H](C)C[C@H](C)/C=C/C=C/C=C/1C` [Everolimus (RAD001)], 83.3 ± 7.4%. The value for `Nc1cccc2c1C(=O)N(C1CCC(=O)NC1=O)C2=O` (stereo not given) [Pomalidomide] was 99.2 ± 2.3%; that for `CN1CCN(c2ccc(C(=O)Nc3n[nH]c4ccc(Cc5cc(F)cc(F)c5)cc34)c(NC3CCOCC3)c2)CC1` [Entrectinib (RXDX-101)] was -0.545 ± 0.059%; that for `Cc1ccc(S(=O)(=O)Nc2nc3ccccc3nc2Nc2ccc3nsnc3c2)cc1` [XL147 analog] was 96.2 ± 9%. Take `CCCCNc1ncc(-c2ccc(CN3CCOCC3)cn2)c(NC2CCC(O)CC2)n1` (stereo not given): the cell viability was 43.4 ± 2%. The value for `N#CC[C@H](C1CCCC1)n1cc(-c2ncnc3[nH]ccc23)cn1` was 83.6 ± 8.2%; that for `CC(C)c1nc(CN(C)C(=O)N[C@@H](CCN2CCOCC2)C(=O)N[C@H](CC[C@H](Cc2ccccc2)NC(=O)OCc2cncs2)Cc2ccccc2)cs1` [Cobicistat (GS-9350)] was 83.8 ± 3.1%.

Regarding `O=C1c2c(O)ccc(O)c2C(=O)c2c(NCCNCCO)ccc(NCCNCCO)c21` [Mitoxantrone 2HCl], the cell viability turned out to be 2.67 ± 1.1%.

Source of the values: the supplement of paper PMC8877412.
